Data from PubChem BioAssay (NCATS).
Results filed as inconclusive are left out. A call without a number means that no potency is given here. Activity calls are given as the source filed them. Calls come from the whole dose curve; as a rule, active = well fitted inhibition curve with a large enough effect; inconclusive = small, poorly fitted or top-dose-only effect; inactive = flat fitted curve, though single readings scatter.

System: HB3
Assay: qHTS profiling for inhibitors of Plasmodium falciparum proliferation (AID 504749); note: nearly all actives have a fitted effect of over 60% in size
Conditions: P. falciparum in erythrocytes, SYBR Green DNA, 72 h; series mostly up to 28.7 µM
Outline: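 Each compound contacts P. falciparum-infected red blood cells for 72 h at 37 C; lysis buffer (Tris, EDTA, saponin, Triton X, SYBR Green I) is added and fluorescence measured next morning; values normalized to controls.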
Potency is the fitted concentration of half-maximal effect.

| SMILES | Potency |
| --- | --- |
| Cc1cccc(C)c1OCC(C)N (configuration not stated) | inactive |
| CC1(C)O[C@H]2C[C@@H]3[C@H]4CCC5=CC(=O)C=C[C@]5(C)[C@@]4(F)[C@@H](O)C[C@]3(C)[C@]2(C(=O)CO)O1 | inactive |
| COc1ccc(Cc2nccc3cc(OC)c(OC)cc23)cc1OC | inactive |
| CC(=O)c1ccc(S(=O)(=O)NC(=O)NC2CCCCC2)cc1 | inactive |
| CC1=C(/C=C/C(C)=C/C=C/C(C)=C/C(=O)Nc2ccc(O)cc2)C(C)(C)CCC1 | 11.2 µM (active) |
| CC(=O)N[C@@H](CS)C(=O)O | inactive |
| Cc1cnc(C(=O)O)c[n+]1[O-] | inactive |
| O=C1NC(=O)C(c2ccccc2)(c2ccccc2)N1 | inactive |
| CN(C)CCC(c1ccccc1)c1ccccn1 (configuration not stated) | inactive |
| CC/C(=C(\c1ccccc1)c1ccc(OCCN(C)C)cc1)c1ccccc1 | inactive |
| O=C1NCC2(CCN(CCc3ccccc3)CC2)O1 | inactive |
| CC(=O)O[C@]1(C(C)=O)CC[C@H]2[C@@H]3C=C(Cl)C4=CC(=O)[C@@H]5C[C@@H]5[C@]4(C)[C@H]3CC[C@@]21C | inactive |
| NC(N)=Nc1nc(CSCC/C(N)=N/S(N)(=O)=O)cs1 | inactive |
| CCCCCN(C)CCC(O)(P(=O)(O)O)P(=O)(O)O | inactive |
| NCCS | inactive |
| COc1ccccc1N1CCN(CCCNc2cc(=O)n(C)c(=O)n2C)CC1 | inactive |

| SMILES | Potency |
| --- | --- |
| O=C(NCCN1CCOCC1)c1ccc(Cl)cc1 | inactive |
| C[C@@H](O)[C@H]1C(=O)N2C(C(=O)O)=C(S[C@@H]3CN[C@H](C(=O)N(C)C)C3)[C@H](C)[C@H]12 | inactive |
| CC(=O)CCCCn1c(=O)c2c(ncn2C)n(C)c1=O | inactive |
| O=C(O)c1cc(-c2ccccc2)nc2ccccc12 | inactive |
| O=C(O)Cc1cccc2ccccc12 | inactive |
| CCN(CC)C(=O)c1ccc(O)c(OC)c1 | inactive |
| CCCCC1C(=O)N(c2ccccc2)N(c2ccccc2)C1=O | inactive |
| O=C1Nc2ccc(Cl)cc2C(C#CC2CC2)(C(F)(F)F)O1 (configuration not stated) | inactive |
| CCCNC(=O)NS(=O)(=O)c1ccc(Cl)cc1 | inactive |
| CCN1CCC[C@H]1CNC(=O)c1cc(S(N)(=O)=O)ccc1OC | inactive |
| C[N+](C)(C)CCCCCC[N+](C)(C)C | inactive |
| CCN(CC)CCNC(=O)c1ccc(N)cc1 | inactive |
| O=C(O)c1c(Cl)c(Cl)c(Cl)c(Cl)c1-c1c2cc(I)c(=O)c(I)c-2oc2c(I)c(O)c(I)cc12 | inactive |
| CCOC(=O)O[C@]1(C(=O)OCCl)CC[C@@H]2[C@H]3CCC4=CC(=O)C=C[C@]4(C)[C@@H]3[C@@H](O)C[C@@]21C | inactive |
| Clc1ccc(Cn2c(CN3CCCC3)nc3ccccc32)cc1 | inactive |
| CCN(CC)CCOC(=O)c1ccc(N)cc1 | inactive |
